# DAX1 inh-1: DAX1 (NR0B1) inhibitors, primary screen, cell-based, HEK293, Gal4-DAX1, luciferase luminescence; inhibition, % at 6.75 µM; 340,000 compounds, 0.99% hits; Nuclear receptor subfamily 0 group B member 1 (Homo sapiens), P51843; HEK293 Gal4-DAX1 luciferase reporter; AID 504766, 2011;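 active means inhibition above the mean over all tested compounds plus 3 SD, cut at about 4.2% in these data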;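 further: 0% = DAX1-transfected cells with DMSO and 100% = empty-vector control cells with DMSO; inhibition shows as a rise in luminescence from relieved DAX1 repression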
# hgDAF-12 ag: H. glycines DAF-12 receptor agonists, primary screen, cell-based, luminescence, HEK293, GAL4 fusion, UAS-luciferase; activation, % at 6.8 µM; HEK293 GAL4-hgDAF12 UAS-luciferase reporter, agonist luminescence; normalized to butyrate control; 370,000 compounds, 1.8% hits; AID 687014, 2013;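 active means activation above a cutoff set at the mean of all screened compounds plus 3 SD, cut at about 10% in these data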;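 further: 0% = DMSO wells and 100% = sodium butyrate wells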
# AHR act: AHR activators, primary screen, cell-based, luminescence, luciferase reporter, human | AHR-responsive luciferase reporter cells | activation, % at 5 µM | 320,000 compounds, 2.5% hits | AID 2796, 2010; in the data active means activation above about 47%;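 further: 0% = vehicle wells and 100% = reference agonist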
# ssDAF-12 act: S. stercoralis DAF-12 nuclear receptor activators, primary screen, cell-based, luminescence, HEK293, GRIP1 co-expression, lit1-tk-luc; Nuclear hormone receptor DAF-12 (Strongyloides stercoralis); HEK293 ssDAF-12/GRIP1 lit1-tk-luc reporter; % of 3 µM dafachronic acid response; activation, % at 6.8 µM; 370,000 compounds, 1% hits; AID 652126, 2013;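 active means activation above the mean over all tested compounds plus 3 SD, cut at about 0.9% in these data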;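 further: 0% = DMSO-only wells and 100% = 3 µM delta7-dafachronic acid wells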
# hcDAF-12 act: H. contortus DAF-12 nuclear receptor activators, primary screen, cell-based, luminescence, HEK293, lit1-tk-luc reporter | activation, % at 6.8 µM | AID 652067, 2013 | HEK293 hcDAF-12 lit1-tk-luc reporter; 0% DMSO, 100% Δ7-dafachronic acid | 370,000 compounds, 1.4% hits;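 active means activation above the mean of all tested compounds plus 3 SD, cut at about 5.5% in these data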;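 further: 100% = response to 3 µM Δ7-dafachronic acid high control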
# DAX1 inh-2: DAX1 (NR0B1) inhibitors on StAR promoter, primary screen, cell-based, luminescence, SF-1 (NR5A1), full-length DAX-1; 370,000 compounds, 1.1% hits; inhibition, % at 6.8 µM; HEK293T StAR-luciferase reporter, SF-1/DAX-1 repression relief;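 active means inhibition above the mean over all tested compounds plus 3 SD, cut at about 3.6% in these data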;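 further: 0% = DAX-1 cells with DMSO and 100% = cells lacking DAX-1 with DMSO; higher inhibition means more luminescence from relief of DAX-1 repression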
# Active calls of the source: *; . = no result shown. Shown are actives, neighbours in structure and some others; about 5.7% of the full set was active somewhere.
SMILES,DAX1 inh-1,hgDAF-12 ag,AHR act,ssDAF-12 act,hcDAF-12 act,DAX1 inh-2
Cc1ccc(NC(=O)c2ccc(OCC3CCCO3)cc2)cc1 (configuration not stated),2.8,11.8*,4.5,0.5,4.2,3.0
CC1(C)CC(=O)C(N=Nc2cc(Cl)c(Cl)c(Cl)c2)=C(O)C1,-0.4,-0.1,5.8,-1.5,-0.8,0.4
CCCc1ccc(NS(=O)(=O)c2c(C)oc(C)c2C(=O)OC)cc1,1.8,-0.2,-1.2,-1.1,-1.1,0.0
O=C(CCc1ccccc1)Nc1cc2c(cc1Cl)OCCO2,1.3,10.3,2.6,1.2*,2.5,3.9*
CCc1ccc(-n2cc(-c3ccc([N+](=O)[O-])cc3)[nH]c2=S)cc1,-0.1,4.9,14.0,-0.5,0.5,0.8
CCCc1cc(C(=O)Nc2cccc(C(C)=O)c2)no1,3.0,4.0,5.7,0.6,5.9*,1.2
NC(=O)c1nsc(C(=O)N(c2cccc(F)c2)C(C(=O)NCC2CCCO2)c2c[nH]c3ccccc23)c1N (configuration not stated),0.5,2.0,64.6*,-0.2,2.6,-0.3
O=C(Nc1ccc(C(=O)N2CCOCC2)cc1)C1CCC1,0.9,-1.5,.,-1.2,-0.3,0.9
COc1ccc(Nc2nc(NCc3ccco3)nc(N)c2[N+](=O)[O-])cc1,.,2.5,-3.6,-1.6,-0.1,0.1
CC(C)c1cc(C(N)=O)c(NC(=O)C2CCC2)s1,-1.3,0.2,-2.8,-1.3,-1.1,-0.8
O=C1C=CC(=O)N1c1ccccc1N1C(=O)C=CC1=O,4.3*,-1.4,.,0.1,-1.6,4.0*
O=C(Cc1ccc2c(c1)CCCC2)Nc1ccc2ccccc2c1,0.1,3.5,30.7,0.6,5.7*,2.0
Cc1nc2cc(-n3ccc(=O)cc3)ccc2n1-c1ccccc1,0.1,-0.8,-0.7,-0.3,2.0,-0.3
Cc1cc2cc(CNC(=O)c3ccc(S(=O)(=O)N4CCCC4)cc3)ccc2n1C,-0.3,-1.3,-0.4,-0.6,-0.2,0.2
Cc1cc(N2CCCN(C)CC2)nc2cc(Cl)ccc12,0.8,1.0,7.4,1.1*,-0.5,-0.2
NC(=O)Nc1ccc(C(=O)OCC(=O)Nc2sccc2C(N)=O)cc1,0.3,0.2,.,-0.5,-0.2,-0.4
Nc1ccc2nc(-c3cccnc3)[nH]c2c1,0.2,-1.1,12.9,0.0,-0.9,0.1
Cc1[nH]c2ccccc2c1Cc1n[nH]c(=S)o1,4.7*,5.9,0.3,-0.4,1.8,0.1
CC1=NN(c2ccc(C(F)(F)F)cn2)C(=O)C1,0.7,2.0,50.6*,-1.1,2.1,0.3
COc1cccc(OC)c1C(=O)NNC(=O)c1cccc(COc2ccc3c(c2)CCC3)c1,-3.9,11.9*,-4.8,-0.7,2.4,2.3
COc1cc(S(=O)(=O)N2CCCCC2)ccc1NC(C)=O,0.1,0.8,-0.8,-1.6,-2.7,-0.5
CC(C)(C)c1ccc(-c2nc(-c3ccncc3)no2)cc1,2.4,6.4,-6.0,0.5,1.9,3.7*
C1CCCN(c2nc3nonc3nc2N2CCCCCC2)CC1,0.1,0.1,-1.0,-1.1,-1.2,0.3
CC(=O)c1cc2c(cc1NC(=O)c1ccc(Cl)cc1)OCCO2,-0.2,0.9,17.5,0.1,2.6,0.0
CN(C)c1ccc(CN(C(=O)c2cc3ccccc3oc2=O)C2CCS(=O)(=O)C2)cc1 (configuration not stated),1.4,6.7,4.3,-0.1,2.3,5.2*
SMILES,DAX1 inh-1,hgDAF-12 ag,AHR act,ssDAF-12 act,hcDAF-12 act,DAX1 inh-2
NS(=O)(=O)c1ccc(CNC(=O)C(Cc2ccccc2)NS(=O)(=O)c2ccccc2F)cc1 (configuration not stated),-0.7,-1.0,2.0,-0.9,-1.5,0.3
N#Cc1cccc(C(=O)N2CCC(Oc3cccnc3)CC2)c1,.,3.5,.,-1.0,-1.3,-0.6
CCOC(=O)C1C(C(=O)OCC)C2C(=O)C3C(C(=O)OCC)C(C(=O)OCC)C3C(=O)C12 (configuration not stated),.,-2.5,.,-1.0,0.4,0.4
CCCCCCNC(=O)c1ncn[nH]1,5.0*,0.2,2.3,-1.1,-0.4,0.0
CC(C)[C@H](NC(=O)c1ccccc1)C(=O)OCC(=O)NCc1ccc(F)cc1,5.4*,0.0,-0.2,-1.2,-0.2,-0.8
COc1ccccc1N1C(=O)c2cccc3cccc(c23)C1=O,0.0,-0.8,1.9,-1.9,-2.6,-0.6
CCOc1ccc(C(=O)Nc2cccc(C)n2)cc1,-2.2,7.5,10.6,1.1*,4.7,4.0*
CCOc1ccc(S(=O)(=O)n2ccc(C)n2)c2ccccc12,-0.9,-0.9,5.5,-0.8,0.0,-0.8
CCN1CCN(C(=O)c2cc(COc3ccc(C(C)=O)cc3OC)on2)CC1,1.7,11.9*,7.9,0.1,5.2,0.7
Cc1ccc(Cl)cc1N1C(=O)CC(C)(C)CC1=O,-1.3,0.4,-1.3,-1.0,-2.4,-0.5
Cc1cccc(NC(=O)c2ccccc2OCC(=O)N2CCOCC2)c1C,-0.9,-0.4,-1.3,-0.7,-0.7,0.0
O=C(CSc1ccccc1)Nc1ccc(N2CCOCC2)cc1,-0.1,7.8,2.8,-1.2,1.0,-0.9
Cn1nnnc1SCc1cccc2ccccc12,-0.6,-0.7,5.2,-1.8,-1.7,0.4
CC(=O)c1cccc(NC(=O)Nc2ccc3c(c2)CCC3)c1,0.0,4.4,7.5,-0.2,-0.9,0.8
COc1ccc(NC(=O)CCN2C(=O)[C@@H]3[C@H](C2=O)[C@H]2C=C[C@@H]3C2)cc1,1.4,2.1,-0.6,-1.2,-0.3,0.7
CCOc1ccc(S(=O)(=O)/N=C(/Nc2ccc(C(C)=O)cc2)c2ccccc2)cc1,-1.8,3.0,64.7*,-0.8,-1.5,-1.0
COc1ccc(C(=O)Nc2cccc(C)c2)cc1,-0.4,11.5*,-0.2,0.0,2.8,4.0*
O=C(CC(=O)c1ccccc1)Nc1ccccc1,4.5*,5.7,1.0,-0.2,2.4,1.0
O=C(Nc1cccc(F)c1)c1cccnc1NCCc1ccccc1,1.2,4.2,8.9,-0.2,0.1,0.2
O=C(c1ccccc1)c1ccccc1N1C(=O)C=CC1=O,0.8,0.2,-2.7,-0.6,2.3,0.1

# High-throughput results as filed in PubChem.
